A selection: hits, their analogues and other compounds. The true share with any hit is near 0.4%.
Cdc42 wt GTP: human Cdc42 wildtype GTP binding change, either direction. GST-Cdc42 beads, Bodipy-GTP binding, flow cytometry; actives lie on both sides. 0.2% of 190,000 active. percent activity (GTP binding), % at 10 µM;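 active means percent activity GTP binding at least 20 points away from the 100% baseline, either down as inhibitor or up as activator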;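 further: median bead fluorescence of bound Bodipy-FL-GTP at 100 nM; 0% = excess unlabeled GTP control and 100% = no compound control; below 100% means less GTP binding so inhibitor and above means activator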
Rac1 mut GTP: alters GTP binding to activated mutant human Rac1 | P63000 | GST-Rac1 activated beads, fluorescent GTP binding, flow cytometry; actives lie on both sides; 100% means binding = to untreated wells | percent activity (GTP binding), % at 10 µM | 0.11% of 190,000 active | AID 764;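 active means GTP binding at least 20 percentage points away from the 100% baseline, in either direction, so actives lie on both sides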
HRas wt GTP bind: modulators of GTP binding to human HRas wildtype; P01112; GST-Ras wt beads, Bodipy-FL-GTP binding, flow cytometry; actives lie on both sides; GTP binding activity, % at 10 µM; 0.14% of 190,000 active; AID 759;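 active means GTP binding activity at least 20% away from the 100% baseline, either lowered as inhibitor or raised as activator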;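 further: 0% = unlabeled GTP competition control and 100% = no-compound control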
Target sequence (P01112 whole entry, looked up): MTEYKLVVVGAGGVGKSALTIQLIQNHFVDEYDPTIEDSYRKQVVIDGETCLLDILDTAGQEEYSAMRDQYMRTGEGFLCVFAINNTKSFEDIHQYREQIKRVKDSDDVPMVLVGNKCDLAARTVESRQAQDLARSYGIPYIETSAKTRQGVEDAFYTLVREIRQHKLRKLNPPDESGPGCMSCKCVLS
Rac1 wt modul: modulators of human Rac1 wildtype GTP binding. P63000. GST-Rac1 beads, fluorescent GTP binding, flow cytometry; actives lie on both sides; 0 = cold GTP competed, 100 = untreated. GTP binding activity (% of control), % at 10 µM. 0.27% of 190,000 active;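 active means GTP binding activity at least 20 points away from the 100% control level, either lower or higher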
Rab2 wt GTP: changes GTP binding to wildtype dog Rab2A, up or down | P61105 | GST-Rab2 wt beads, Bodipy-GTP binding, flow cytometry | GTP binding activity, % at 10 µM | 0.19% of 190,000 active | AID 760;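 active means GTP binding activity at least 20 points away from 100%, either lowered or raised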;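 further: 0% = beads with excess unlabeled GTP and 100% = no-compound control corrected for plate trend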
Rab7 wt modul: modulators of GTP binding to dog Rab7 wildtype GTPase | GST-Rab7 beads, fluorescent GTP binding, flow cytometry; actives lie on both sides; untreated = 100%, excess cold GTP = 0% | GTP binding activity (percent of control), % at 10 µM | 0.055% of 190,000 active | AID 758;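 active means fluorescent GTP binding to Rab7 beads changed by at least 20 points from the 100% baseline, either direction, mostly lower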;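 further: median green fluorescence of bound Bodipy-FL-GTP per Rab7 bead population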
Numbers without * were called inactive; [ ] = dose if it differs, or a comment.

SMILES	Cdc42 wt GTP	Rac1 mut GTP	HRas wt GTP bind	Rac1 wt modul	Rab2 wt GTP	Rab7 wt modul
Cc1ccc(-n2c(O)c(/C=N/c3ncc(Br)cc3Br)c(=O)[nH]c2=O)cc1	100	98	94	123*[activator]	94	94
O=c1[nH]c(=S)[nH]c(O)c1N=Nc1ccc(S(=O)(=O)N2CCc3ccccc32)cc1	93	98	93	120*[activator]	94	97
CCOCCCn1c(N)c(C(=O)Nc2sc3c(c2C(=O)OC)CCCC3)c2nc3ccccc3nc21	72*	87	72*	82	72*	88
CN(C)c1ccc(/C=C/C=C2/C(=O)NC(=O)N(c3ccccc3)C2=O)cc1	74*	77*	81	70*	78*	86
O=[N+]([O-])c1ccc(C2C3C(c4ccccc4)=NC4(CCCC4)N32)cc1 (configuration not stated)	96	97	98	102	94	96
Cc1cccc(-n2c(O)c(C=Nc3ccc(Br)cn3)c(=O)[nH]c2=O)c1	98	100	99	102	102	99
Cc1cc(/C=C2\C(=O)NC(=O)N(c3ccc(Cl)cc3)C2=O)c(C)n1-c1sc2c(c1C#N)CCCC2	93	86	94	99	91	96
CCn1c(NN=O)nc2ccccc21	95	95	98	100	97	100

Screening results from PubChem.
